# In the library only some 10% were active in any assay of this set; here they are far more common.
# JMJD2A Tudor inh = blocks the human JMJD2A Tudor domain | O75164 | AlphaScreen JMJD2A-Tudor / H3K4me3 peptide binding | Potency, µM (doses to about 114 µM), most hits filed as inhibitors | 390,000 compounds, 4.4% hits; also: nearly all actives have a fitted effect of over 50% in size
# Target sequence (O75164 whole entry, looked up, the tested form may be a part): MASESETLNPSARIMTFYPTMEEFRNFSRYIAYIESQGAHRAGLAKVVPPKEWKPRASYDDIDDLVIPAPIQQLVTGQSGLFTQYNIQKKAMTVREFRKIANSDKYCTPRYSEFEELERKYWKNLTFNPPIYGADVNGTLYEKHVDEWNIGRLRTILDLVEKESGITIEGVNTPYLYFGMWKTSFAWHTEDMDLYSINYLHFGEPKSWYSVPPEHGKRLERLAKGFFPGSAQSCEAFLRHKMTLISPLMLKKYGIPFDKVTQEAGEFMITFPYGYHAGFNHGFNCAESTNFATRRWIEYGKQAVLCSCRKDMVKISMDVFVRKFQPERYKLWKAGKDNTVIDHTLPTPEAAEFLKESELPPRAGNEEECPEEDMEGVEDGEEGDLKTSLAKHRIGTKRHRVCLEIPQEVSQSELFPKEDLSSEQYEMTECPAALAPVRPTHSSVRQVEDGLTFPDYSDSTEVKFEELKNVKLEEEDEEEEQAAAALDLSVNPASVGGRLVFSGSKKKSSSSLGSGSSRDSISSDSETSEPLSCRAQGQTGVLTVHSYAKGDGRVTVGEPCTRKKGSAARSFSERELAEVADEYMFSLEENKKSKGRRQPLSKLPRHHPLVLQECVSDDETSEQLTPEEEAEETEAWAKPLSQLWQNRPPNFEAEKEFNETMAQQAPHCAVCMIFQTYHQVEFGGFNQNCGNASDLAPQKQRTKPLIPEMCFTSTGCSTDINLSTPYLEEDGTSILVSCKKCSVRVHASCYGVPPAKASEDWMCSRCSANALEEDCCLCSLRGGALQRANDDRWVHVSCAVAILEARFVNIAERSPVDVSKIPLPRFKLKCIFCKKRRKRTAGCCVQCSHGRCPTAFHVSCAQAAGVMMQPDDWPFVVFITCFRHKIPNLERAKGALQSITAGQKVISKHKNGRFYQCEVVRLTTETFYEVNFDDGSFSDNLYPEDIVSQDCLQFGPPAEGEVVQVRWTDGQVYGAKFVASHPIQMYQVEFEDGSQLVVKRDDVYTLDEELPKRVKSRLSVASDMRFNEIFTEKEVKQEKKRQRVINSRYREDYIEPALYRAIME
# Six1-Eya2 inh = inhibitors of human Six1/Eya2 interaction. Q15475+O00167. AlphaScreen GST-Six1/His-Eya2 binding, biochemical; stronger effect = lower value. activity change, % (concentration not given with the values). 360,000 compounds, 0.56% hits; in the data active = activity change below about -65%; inconclusive = mostly about -30% to -63%
#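 Six1/Eya2 binding was read as AlphaScreen signal after compounds were pinned into GST-Six1 plus His-tagged Eya2 (5X stock 250/500 nM) in pH 8.0 Tris/NaCl/TCEP buffer, beads added, then incubated 1 h, 37 C, dark.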
# BAZ2B block = blocks human BAZ2B; Q9UIF8; AlphaScreen BAZ2B-H3K14Ac peptide displacement; Potency, µM (titrated, usually from 114 µM), actives largely listed as inhibitors; 360,000 compounds, 4.4% hits; AID 504333; also: nearly all actives have a fitted effect of over 60% in size
#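 AlphaScreen luminescence quantifies BAZ2B engagement of H3K14Ac peptide; the protein and biotinylated peptide are both at 50 nM final, buffer PBS pH 7.4 with 0.01% Tween-20, all steps at room temperature.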
# HP1b binding inh = HP1-beta chromodomain-methylated histone interaction inhibition | AlphaScreen HP1-beta / biotin-H3K9me3 peptide binding | Potency, µM (top dose mostly 114 µM), most hits filed as inhibitors | 390,000 compounds, 0.56% hits; also: nearly all actives have a fitted effect of over 70% in size
#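 Compound inhibition of the preformed complex between 50 nM HP1-beta and 50 nM biotinylated H3K9me3 peptide was read by AlphaScreen. Buffer was PBS pH 7.4 with 0.01% Tween-20. Incubations ran 30 min at room temperature, with 10 ug/mL donor/acceptor beads.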
# CtBP-E1A inh = inhibitors of CtBP/E1A interaction | AlphaScreen GST-E1A/His-CtBP binding, 1536-well; stronger effect = lower value | AID 651724 | activity change, % (test concentration not listed) | 340,000 compounds, 0.49% hits; in the data active = activity change below about -65%; inconclusive = mostly about -30% to -63%
#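 In 5 uL wells, 23 nL compound meets equimolar GST-E1A and His-CtBP (5X stock 125 nM each) for 2 h, 37 °C. Beads (5X, 50 ug/mL) then 1 h, 37 °C, dark.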
# G9a block = G9a (human) methyltransferase inhibition; G9a H3K9 monomethylation, AlphaScreen, 2 h; AID 504332; Potency, µM (series often up to 102 µM), most hits filed as inhibitors; Q96KQ7; 350,000 compounds, 8.8% hits; also: nearly all actives have a fitted effect of over 75% in size
#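 Chemiluminescent proximity detection of H3K9 monomethylation, read after 10 min bead incubation in the dark. Reaction: 20 nM G9a, 500 nM biotin-H3K9 peptide, 20 uM SAM cofactor, 2 h, room temperature, following 15 min enzyme-compound preincubation.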
# A number is an active result; i = inactive; ? = inconclusive; nt = not tested or not shown; ! = not confirmed by another sample; [ ] = dose if it differs, or a comment. Unless noted, calls follow the shape of the dose curve; as a rule, active = well fitted inhibition curve with a large enough effect; inconclusive = small, poorly fitted or top-dose-only effect; inactive = no such curve, though single readings can be large or run the other way.
SMILES,JMJD2A Tudor inh,Six1-Eya2 inh,BAZ2B block,HP1b binding inh,CtBP-E1A inh,G9a block
CC(=O)c1cccc(NC(=O)Cn2cc(C(=O)c3cccc(Cl)c3)c(=O)c3ccc(C)nc32)c1,i,nt,i,i,nt,i
Cc1ccc(SC2=C(N(C)C)C(=O)c3ccccc3C2=O)cc1,5.6µM,-84,nt,?,-86,nt
CCOc1ccc(/C=C2\SC(=S)N(CC(=O)Nc3ccccn3)C2=O)cc1,i,i,i,i,i,?
O=C1C(=Cc2cccn2-c2ccc(O)cc2)C(=O)c2ccccc21,i,i,?,i,i,nt
COc1ccccc1CN1CC(C(=O)N(C)Cc2ccc(C)o2)CCC1=O (stereo unspecified),i,i,i,i,i,35µM
N#Cc1c(-c2ccccc2)nc(SCC(=O)Nc2nnc(C(F)(F)F)s2)[nH]c1=O,i,i,i,i,i,50µM
CCN(CC)c1ccc(NC(=O)COc2ccccc2C#N)cc1S(=O)(=O)Nc1ccccc1OC,?,i,i,?,i,2.5µM
COc1cccc2sc(N(CCCN(C)C)C(=O)c3ccc(S(=O)(=O)N4CCc5ccccc5C4)cc3)nc12,?,i,?,i,i,?
Cc1cccc(NC(=S)NC(=O)/C=C/c2ccco2)n1,?,i,?,i,i,i[12.7 µM]
CCCOc1ccc(OC(=O)c2cn(-c3ccc(OC)cc3)c(=O)c3ccccc23)cc1,i,nt,i,i,nt,i
Cc1cc(C)c(Nc2cc(S(=O)(=O)O)c(N)c3c2C(=O)c2ccccc2C3=O)c(C)c1,7.9µM,-68,5.6µM,?,-88!,2.8µM
COc1ccc(CN2CCCC(C(=O)N3CCCC3)C2)c(OC)c1OC (stereo unspecified),nt,i,nt,nt,i,nt
CCCOc1ccc(C2c3c(oc4ccccc4c3=O)C(=O)N2CCN(CC)CC)cc1OC (stereo unspecified),i,i,i,i,i,50.1µM
N#Cc1ccccc1-c1ccc2ncnc(NCCN3CCOCC3)c2c1,nt,nt,nt,nt,nt,i[0.501 µM]
CN1CC=C2C(C#N)=C(N)C(C#N)(C#N)[C@H](c3cccc(Cl)c3)C2C1 (stereo partly specified),i,i,i,i,i,25.1µM
Cc1csc(NC(=O)c2nc3nccc(C)n3n2)n1,?,i,i,i,i,50µM
Cc1ccc(Cl)c2c1=NC(=O)C=2c1[nH]c(=S)[nH]c1O,i,i,?,?,i,7.94µM
O=C(O)c1cc([N+](=O)[O-])c(NCCC2=CCCCC2)c([N+](=O)[O-])c1,i,i,i,i,i,50µM
Cc1cc(=O)[nH]c(NN=C2CCCCC2C)n1 (stereo unspecified),0.89µM,i,nt,i,i,nt
COc1cccc(CNC(=O)C(=O)Nc2ccc3nc4n(c(=O)c3c2)CCCCC4)c1,i,nt,i,i,nt,i
COc1ccc(-c2[nH]n(-c3ccc([N+](=O)[O-])cc3)c(=O)c2C=NCc2ccc(F)cc2)cc1,i,i,i,i,i,i
COc1ccc([N+](=O)[O-])cc1/C=N/NC(=O)/C(=C\c1cccs1)NC(=O)c1ccccc1,i,i,i,i,i,89µM
COc1ccccc1CN1C(=O)[C@H]2Cc3c([nH]c4ccccc34)C(C)(C)N2C1=O,i,nt,nt,i,nt,nt
Cc1csc(NC(=O)CSc2ccc(-c3ccccn3)nn2)n1,22µM,-86,7.1µM,i,nt,i
COCCCN1C(=O)C(=O)/C(=C(/O)c2ccc(S(=O)(=O)N3CCOCC3)cc2)C1c1ccc(C(C)C)cc1 (stereo unspecified),i,i,i,i,i,nt
SMILES,JMJD2A Tudor inh,Six1-Eya2 inh,BAZ2B block,HP1b binding inh,CtBP-E1A inh,G9a block
COc1ccc(N2CCN(Cc3oc(CO)cc(=O)c3O)CC2)cc1,?,i,?,i,i,?
COc1ccc(NC(=O)/C(C#N)=C\c2ccc(Br)o2)cc1,56µM,i,?,i,nt,nt
Cc1ccc(OCc2n[nH]c(=S)n2-c2ccccc2)cc1C,i,i,i,i,i,nt
FC(F)Oc1ccc(NC(=S)NNc2ccnc3cc(Cl)ccc23)cc1,?,?,?,?,i,40µM
Cc1cccc(Cn2ccc(NC(=O)c3ccc4c(c3)OCO4)n2)c1,i,i,i,i,i,i
COCCCN1C(=O)C2C(C(=O)Nc3cc(C)cc(C)c3)C3C=CC2(O3)C1C(=O)NC1CCCCC1 (stereo unspecified),i,i,i,i,i,89µM
O=C(CNc1ccc2c(c1)OCO2)N/N=C\c1ccccc1Cl,?,i,50µM,?,i,?
COc1ccc(OC)c(NC(=O)CCN2CCN(Cc3ccccc3)CC2)c1,i,i,i,i,i,50µM
CN(C)CCCc1cc(C(=O)Nc2ccc(-c3ccncc3)cc2)ccc1O,nt,nt,nt,nt,nt,25µM!
CN(C)c1ccc(C(CNC(=O)c2ccccc2F)N2CCc3ccccc32)cc1 (stereo unspecified),10µM,nt,16µM,?,nt,?
Cc1cc(OCCOCCN2CCCC2)ccc1C(C)C,5µM,i,?,i,i,20µM
CCCc1ccc(/C=C2\C(=O)c3ccccc3C(O)=C2C(=O)OCC)cc1,nt,nt,20µM,nt,nt,5.6µM
Cc1ccc2[nH]c(=O)c(CN(Cc3ccco3)Cc3nnnn3Cc3ccccc3)cc2c1,i,nt,nt,i,nt,nt
Cc1ccc2cc3cc(C(=O)NCCCN4CCc5ccccc5C4)oc3nc2c1,i[11.4 µM],i,i,i,i,?
CNc1oc(Cc2ccccc2)nc1S(=O)(=O)c1ccc(Cl)cc1,?,i,i,i,i,25µM
Cc1cc(=O)oc(C)c1C(=O)Nc1c(C)n(C)n(-c2ccccc2)c1=O,i,i,i,i,i,i
O=C(CCC1N=C2c3ccccc3N=C(SCc3ccccc3F)N2C1=O)NC1CCCCC1 (stereo unspecified),i,nt,i,i,nt,i
Cc1ccc2nc(Cl)c(C3CC(c4cccs4)=NN3C(=O)CCCC(=O)O)cc2c1 (stereo unspecified),?,i,i,i,i,i
O=C(NNC(=O)C1CCCCC1)C(=O)NC1CCCCC1,?,i,i,i,i,10µM
C[C@]12CC[C@H]3c4ccc(O)cc4CC[C@@H]3[C@H]1CC[C@@H]2OC(=O)CCC1CCCC1,nt,nt,nt,nt,nt,i
O=C(O)c1cc(-c2ccc(N3CCOCC3)cc2)nn1-c1ccccc1Cl,?,i,nt,i,i,56µM
COc1cc(CCC(=O)NCc2ccc3c(c2)CCN3C(=O)c2cccc(C)c2)cc(OC)c1OC,i,nt,i,i,nt,i
Cc1c(Cl)cccc1NC(=O)Cn1c(=O)n(Cc2nc(-c3ccccc3)no2)c(=O)c2cc3c(cc21)OCO3,i,nt,i,i,nt,i
Cc1ccc(C2C3=C(CCCC3=O)N=C3c4ccccc4C(=O)C32)cc1 (stereo unspecified),i,?,28.2µM,?,?,44.7µM
C#CCOCCOCCOCCNc1nc(N2CCN(C(=O)[C@H](Cc3ccc(O)cc3)n3cc([C@@H](N)CC(C)C)nn3)CC2)nc(N2CCN(C(=O)[C@H](Cc3cc4ccccc4[nH]3)n3cc([C@@H](N)CC(C)C)nn3)CC2)n1,10µM,i,25µM,i,i,i[12.7 µM]
C=CCn1c(SCn2nnc3ccccc3c2=O)nnc1-c1ccc(Br)cc1,i,i,i,i,i,?
CC1CCCCN1C(=O)CSc1nc2c(c(=O)n(C)c(=O)n2C)n1C (stereo unspecified),i,i,i,i,i,i
Cn1c(N)c(C(=O)COC(=O)Cc2ccsc2)c(=O)n(C)c1=O,i,i,i,i,i,45µM

# Screening data as filed in PubChem BioAssay.
